# Screens (PubChem BioAssay)
# Only some compounds are listed: those with a hit (about 3% of all), similar ones and a draw of the others.
# ClpP mod: qHTS Assay for Activators of ClpP. ATP-dependent Clp protease proteolytic subunit (Bacillus subtilis (strain 168)), P80244. purified B. subtilis ClpP, FRET peptide cleavage, 20 min. Potency, µM (doses to about 57.5 µM), for the others: at the highest dose activity change, negative = active. 340,000 compounds, 1.9% hits; active = well fitted falling curve with a large enough effect; inconclusive = small, poorly fitted or top-dose-only effect; inactive = no such curve, though single readings can be large or run the other way; also: potency is read from the fitted curve at half-maximal effect; the source files actives as falling curves though it sought activators and does not explain the sign; nearly all actives have a fitted effect of over 65% in size
# Target sequence (P80244 whole entry, looked up): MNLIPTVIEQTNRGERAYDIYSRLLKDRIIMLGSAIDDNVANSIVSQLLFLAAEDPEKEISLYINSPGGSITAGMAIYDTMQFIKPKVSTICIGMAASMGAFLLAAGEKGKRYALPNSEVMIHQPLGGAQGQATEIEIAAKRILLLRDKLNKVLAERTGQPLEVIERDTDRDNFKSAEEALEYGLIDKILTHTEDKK
#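 FRET quenching reversal measured ClpP activation: 10 microg/mL B. subtilis ClpP at pH 8 with the FRET-FV decapeptide, read at 430 nm after 320 nm excitation. The 20-min minus 0-min signal was scaled between DMSO/no-enzyme wells and ADEP (5.8 microM final).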
# BCR signal inh: inhibitors of chronic active B-cell receptor signaling. Potency, µM (top dose mostly 46.1 µM), without a hit: top-dose activity change, negative = inhibition, usual class: inhibitors. ABC-DLBCL IkBa-CBG/CBR reporter, luminescence ratio, 4 h. 340,000 compounds, 0.05% hits; active = well fitted inhibition curve with a large enough effect in the signal ratio, with a control signal flat, not every such curve was filed as active; inconclusive = small, poorly fitted or top-dose-only effect, or effect the other way, or a change in a side signal; the % refers to the signal ratio;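 also: potency is read from the fitted curve at half-maximal effect; plate controls were basal doxycycline-induced cells for no effect and cells given 10 µM MG132 for full effect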
#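 Doxycycline induced both beetle luciferases in TMD8 lymphoma cells; IKK-driven degradation limits the IkappaBalpha-fused green signal, while red luminescence normalises for cell number and nonspecific effects. Compounds tested up to 46 uM, 4 hrs.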
# LDHA inh: inhibitors of human lactate dehydrogenase A; 480,000 compounds, 0.15% hits; AID 1347041; P00338; purified LDHA, NADH/diaphorase-resazurin fluorescence; hits give low values; activity change, % (values are at about 110 or 230 µM); in the data active = activity change below about -30%; inconclusive = mostly about -25% to -30%;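 also: plate controls were DMSO wells for no effect and wells without enzyme for full effect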
#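 Resorufin fluorescence (ex540/em590), read at 0 and 20 min after diaphorase/resazurin addition, reports the NADH left after a 5 min room-temperature reaction of 2 nM human LDH5 with 0.06 mM NADH and 0.2 mM pyruvate.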
# KCNH2 WT inh: KCNH2 (human, wildtype) channel inhibition | activity change, % at 1.84 µM | Q12809 | U2OS, BacMam KCNH2, thallium flux FluxOr; hits give low values | 340,000 compounds, 0.37% hits | AID 720551;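 active = maximum activity change below -70%; inconclusive = maximum activity change between -70% and -50%; inactive = maximum activity change above -50%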; also: % is scaled to controls: 0 for no effect and ±100 for the full control effect
#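 U2OS cells were transduced with wild-type KCNH2 virus (2.03 x 10^8 / mL) for 4 h at room temperature, then cultured overnight at 37 C. Thallium flux was read with FluxOr dye. Rate constants were normalized to DMSO controls.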
# ALOX12 inh: blocks human arachidonate 12S-lipoxygenase; Potency, µM (titrated, usually from 108 µM), inactives show top-dose activity change, negative = inhibition, hits mostly inhibitors; P18054; purified 12hLO, xylenol orange hydroperoxide absorbance; 580,000 compounds, 1.1% hits; AID 1671190; active = well fitted inhibition curve with a large enough effect; inconclusive = small, poorly fitted or top-dose-only effect, or another doubt; inactive = no such curve, though single readings can be large or run the other way; also: potency is read from the fitted curve at half-maximal effect; % is scaled to controls: 0 for no effect and ±100 for the full control effect
#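 Purified human 12hLO (150 nM final) in 25 mM Hepes, 0.01% Triton X-100, pH 7.0 was preincubated 15 min at room temperature with compound. Then 40 uM arachidonic acid was added, 30 min. Hydroperoxide was read by Fe-XO absorbance ratio 573/405 nm.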
# KCNH2 3.1 block: blocks the human KCNH2 3.1 channel isoform; U2OS KCNH2 3.1, thallium flux FluxOr; hits give low values; activity change, % (tested at about 1.8 µM); 340,000 compounds, 0.95% hits;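 active = maximum activity change below -70%; inconclusive = maximum activity change from -70% to -50%; inactive = maximum activity change above -50%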;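 also: thallium influx rate constant from kinetic fluorescence after stimulation buffer; % is scaled to controls: 0 for no effect and ±100 for the full control effect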
#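 Thallium flux via FluxOr fluorescence (Red40 quencher, 45 min loading) in U2OS cells virally expressing the KCNH2 3.1 isoform (1.77 x 10^8 /mL virus, overnight at 37 C). Rate constants from 2-min kinetic reads post-stimulation, normalised to positive and negative controls.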
# * = called active by the depositor; ? = inconclusive; / = no result shown; [ ] = dose if it differs, or a comment.
SMILES,ClpP mod,BCR signal inh,LDHA inh,KCNH2 WT inh,ALOX12 inh,KCNH2 3.1 block
COc1ccc(C2C(C#N)=C(N)Oc3cc(C)n(Cc4ccncc4)c(=O)c32)cc1 (stereo not drawn),-5.3%,3.2%,-3.7,-0.1,2.1%,-8.0
COc1ccc(CC2(CO)CCN(Cc3ccc4c(c3)CCO4)CC2)cc1,/,5.4%,-7.5,-154.2*,-26.8%,-181.1*
CC(C)NC(=O)NC(=O)C(C)N(C)Cc1ccc(F)cc1 (stereo not drawn),/,/,-0.9,/,-3.7%,/
CC1(OC(=O)c2ccco2)C(=O)C=C2C=C(C3CC3)OC=C2C1=O (stereo not drawn),1.1%,/,10.5,32.6,44.7µM*,1.7
COc1ccc(C(c2nnnn2CS(=O)(=O)c2ccc(C)cc2)N2CCN(c3ncccn3)CC2)cc1 (stereo not drawn),31.6µM*,6.4%,-4.7,18.8,?,5.0
CCN(CC)C(=O)c1sc2nc(-c3cccs3)cc(-c3ccc(Cl)cc3)c2c1N,?,-0.2%,-0.2,-16.4,-16.0%,-14.4
O=C(NCc1cccs1)c1nn(-c2ccccc2)nc1CO,2.7%,/,-7.2,/,0.0%,/
C#CCNC(=O)CN1CCC(CN2CCCCCC2)CC1,/,/,3.7,/,49.0%,/
COC(CNC(=O)c1cccc(-n2c(=S)[nH]c3cc(Cl)ccc3c2=O)c1)OC,/,-0.4%,-7.0,4.8,1.78µM*,-15.3
O=C(Nc1ccccc1)C(=O)N1CCN(C(=O)c2cc3ccccc3[nH]2)CC1,/,/,3.4,/,-9.6%,/
Cc1ccc2c(CC(=O)NC3CCCCCC3)coc2c1,/,/,11.0,/,?,/
CCc1ccc(OCC(=O)NNC(=S)NC(=O)C2CCCCC2)c(Br)c1,1.0%,-0.4%,-9.3,12.9,7.94µM*,0.6
Cc1cccn2cc(CSc3ncnc4ccccc34)nc12,/,/,6.8,/,?,/
CCC(NC(=S)NCc1ccc(F)cc1)c1ccc(C(C)C)cc1 (stereo not drawn),-0.5%,?,-1.1,44.9,?,-10.3
Nc1cccc2[nH]ncc12,/,/,33.9,/,-4.8%,/
Cc1ccc(CN2CCN(Cc3ccc(-n4cccn4)cc3C)CC2CCO)cc1 (stereo not drawn),/,-22.7%,2.5,-91.1*,8.9%,-158.3*
CCOc1ccc2[nH]c3c(N4CCC5(CC4)OCCO5)ncnc3c2c1,31.6µM*,7.0%,4.1,-1.1,5.9%,-7.3
COc1ccccc1CCC(=O)N1CCC2(CC1)NC(=O)N(c1ccc(F)cc1)N2,/,/,/,/,3.16µM*,/
COc1ccc(OCc2nnc(SCC(=O)N3CCCc4ccccc43)n2-c2ccc(C)cc2)cc1,-0.7%,?,-0.1,7.0,-24.0%,-82.9*
CC(C)(C)c1cc(N)c(O)c(Br)c1,/,/,17.1,/,?,/
O=C(NCCCn1ccnc1)/C(=C/c1ccc(Cl)cc1)NC(=O)c1ccccc1,/,3.4%,-5.8,-128.9*,0.1%,-104.8*
Cc1ccc(C(=O)c2oc3ccccc3c2NC(=O)Cc2coc3c(C)c(C)ccc23)cc1,-1.7%,/,-8.8,/,3.7%,/
COc1cccc(CC(=O)N2CCCC3(C2)NC(=O)N(Cc2cccc(Cl)c2)C3=O)c1 (stereo not drawn),/,/,/,/,9.6%,/
COc1cccc2c1Oc1ncccc1N(c1ccc(C(=O)NCc3cccc(C)c3)s1)C2,31.6µM*,/,-5.8,/,-3.5%,/
Fc1ccc(NC(=S)Nc2ccc(Br)cc2)cc1,28.2µM*,?,-1.4,9.2,?,9.2
SMILES,ClpP mod,BCR signal inh,LDHA inh,KCNH2 WT inh,ALOX12 inh,KCNH2 3.1 block
Cc1cccc(NC(=O)c2cc(NC(=O)c3ccco3)ccc2Cl)n1,0.6%,23.1µM*,-0.5,27.9,29.2%,-8.7
O=C1NC(=Nc2ccc3ccccc3c2)S/C1=C/c1ccco1,-1.5%,-2.8%,-3.6,5.8,31.6µM*,-19.5
COCC(C)n1c(SCc2nc3ccccc3c(=O)[nH]2)nc2ccccc2c1=O (stereo not drawn),20µM*,-1.2%,1.3,-17.1,-6.2%,8.5
O=C(O)CSc1cc(NS(=O)(=O)c2ccc(Cl)cc2)c2ccccc2c1O,/,?,47.6,0.6,2.82µM*,20.2
Cc1c(NC(=S)NC(=O)c2ccc(-c3ccc(Cl)cc3)o2)cccc1C(=O)O,/,3.9%,2.6,-16.4,28.2µM*,21.7
O=C(O)CCc1ccc(S(=O)(=O)Nc2ccccc2C(=O)Nc2ccccc2)cc1,/,/,0.1,/,53.1%,/
